Structures can show the parent of a compound that is named as a salt.
Experiments:
Conditions in all cases: 20 µM; incubation time: 27 h, anaerobic, 37 °C;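 for the amine columns active = adjusted P below 0.05 in both replicates with a change the same way and a mean fold change under 0.8 or over 1.25; inactive = the rest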
[1] = tested on: Clostridium sporogenes DSM 1664; assay: growth (OD595) fold change vs plate DMSO controls (fold change (ratio)); higher = more growth
Outline: (§1)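 Growth is expressed as the fold change relative to the median of the DMSO control wells on each plate. Cultures in mGAM were grown anaerobically in 96-well plates for 27 h at 37 °C, shaken, and read at 595 nm. Readings were blank-subtracted, corrected for compound background with 20 µM compound solutions in water, and converted to OD with a calibration factor of 5. Fold changes above 1.5 were set to NA, and each value is the mean of 2 biological replicates.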

Escherichia coli IAI1 [2] = assay: as above
Outline: as §1

[3] = tested on: Klebsiella aerogenes DSM 30053; assay: as above
Outline: as §1

[4] = tested on: Ruminococcus gnavus DSM 108212; assay: as above
Outline: as §1

[5] = tested on: Klebsiella aerogenes DSM 30053; assay: fold change of Histamine concentration vs plate DMSO controls (fold change (ratio)); higher = more amine produced, active = hit call of the paper (significant change in both replicates, either direction)
Outline: (§2)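 Amines were quantified by LC–triple-quadrupole MS in dynamic MRM mode against external calibration curves, with drift correction within each batch. The samples were whole anaerobic mGAM cultures of four gut bacterial strains, grown for 27 h at 37 °C in 80 µL wells and extracted with cold acetonitrile/methanol with 0.1% formic acid, then centrifuged. Values are reported as fold change over DMSO controls on the same plate. The mean of 2 biological replicates is given.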

[6] = tested on: Clostridium sporogenes DSM 1664; assay: fold change of Tryptamine concentration vs plate DMSO controls (fold change (ratio)); higher = more amine produced, active = hit call of the paper (significant change in both replicates, either direction)
Outline: as §2

[7] = tested on: Ruminococcus gnavus DSM 108212; assay: as above
Outline: as §2

Escherichia coli IAI1 [8] = assay: fold change of Putrescine concentration vs plate DMSO controls (fold change (ratio)); higher = more amine produced, active = hit call of the paper (significant change in both replicates, either direction)
Outline: as §2

[9] = tested on: Klebsiella aerogenes DSM 30053; assay: as above
Outline: as §2

Escherichia coli IAI1 [10] = assay: fold change of Cadaverine concentration vs plate DMSO controls (fold change (ratio)); higher = more amine produced, active = hit call of the paper (significant change in both replicates, either direction)
Outline: as §2

[11] = tested on: Klebsiella aerogenes DSM 30053; assay: as above
Outline: as §2

[12] = tested on: Ruminococcus gnavus DSM 108212; assay: fold change of 2-Phenylethylamine concentration vs plate DMSO controls (fold change (ratio)); higher = more amine produced, active = hit call of the paper (significant change in both replicates, either direction)
Outline: as §2

SMILES | growth [1] | growth (Escherichia coli IAI1 [2]) | growth [3] | growth [4] | fold change of Histamine concentration [5] | fold change of Tryptamine concentration [6] | fold change of Tryptamine concentration [7] | fold change of Putrescine concentration (Escherichia coli IAI1 [8]) | fold change of Putrescine concentration [9] | fold change of Cadaverine concentration (Escherichia coli IAI1 [10]) | fold change of Cadaverine concentration [11] | fold change of 2-Phenylethylamine concentration [12]
COP(=S)(OC)SCN1C(=O)c2ccccc2C1=O | 1.02 | 1.08 | 1.05 | 0.965 | 0.945 (inactive) | 1.03 (inactive) | 1.01 (inactive) | 1.01 (inactive) | 1.01 (inactive) | 0.997 (inactive) | 1.01 (inactive) | 1 (inactive)
C[N+]1(C)CCCCC1 | 1 | 1.08 | 1.02 | 1.04 | 1.01 (inactive) | 0.957 (inactive) | 1.03 (inactive) | 1 (inactive) | 1.01 (inactive) | 0.995 (inactive) | 1.02 (inactive) | 1.05 (inactive)
CCOCN(C(=O)CCl)c1c(C)cccc1CC | 0.867 | 1.01 | 0.997 | 1.08 | 1.01 (inactive) | 1.06 (inactive) | 1.01 (inactive) | 0.901 (inactive) | 0.941 (inactive) | 0.88 (inactive) | 1 (inactive) | 1.02 (inactive)
O=[N+]([O-])/N=C1\NCCN1Cc1ccc(Cl)nc1 | 1.04 | 0.975 | 0.996 | 0.979 | 0.986 (inactive) | 1.01 (inactive) | 0.989 (inactive) | 0.964 (inactive) | 0.998 (inactive) | 0.98 (inactive) | 0.998 (inactive) | 1 (inactive)
CN[C@@H]1C[C@@H](c2ccc(Cl)c(Cl)c2)c2ccccc21 [Indatraline hydrochloride] | 1.13 | 1.06 | 0.959 | 0.932 | 0.904 (inactive) | 1.29 (inactive) | 0.8 (inactive) | 0.811 (inactive) | 0.863 (inactive) | 0.98 (inactive) | 1.1 (inactive) | 0.883 (inactive)
CC(C1CC1)C(O)(Cn1cncn1)c1ccc(Cl)cc1 (mixture of isomers) | 0.851 | 0.991 | 0.991 | 0.941 | 1.01 (inactive) | 0.92 (inactive) | 0.994 (inactive) | 1.01 (inactive) | 0.996 (inactive) | 1 (inactive) | 0.995 (inactive) | 0.953 (inactive)
CC(Cc1ccc(O)cc1)NCC(O)c1cc(O)cc(O)c1 (stereo unspecified) [Fenoterol hydrobromide] | 1 | 1 | 1.01 | 1.21 | 1.06 (inactive) | 0.982 (inactive) | 1.04 (inactive) | 1.02 (inactive) | 1.04 (inactive) | 0.983 (inactive) | 0.991 (inactive) | 1.04 (inactive)
CCCCc1c(C)nc(NCC)nc1OS(=O)(=O)N(C)C | 0.862 | 1.04 | 0.957 | 0.952 | 1.03 (inactive) | 1.06 (inactive) | 0.959 (inactive) | 0.985 (inactive) | 0.995 (inactive) | 1.01 (inactive) | 0.998 (inactive) | 0.996 (inactive)
CCN(C)C(=O)Oc1cccc([C@H](C)N(C)C)c1 [Rivastigmine] | 0.985 | 1.03 | 1.02 | 1.05 | 0.987 (inactive) | 1.18 (inactive) | 1.13 (inactive) | 0.958 (inactive) | 0.993 (inactive) | 0.937 (inactive) | 1.03 (inactive) | 1.18 (inactive)
CC(Cc1ccccc1)NCCC(c1ccccc1)c1ccccc1 (stereo unspecified) [Prenylamine lactate] | 1.01 | 0.997 | 1 | 1.45 | 0.979 (inactive) | 0.96 (inactive) | 0.913 (inactive) | 1.37 (inactive) | 0.961 (inactive) | 0.657 (active) | 0.987 (inactive) | 0.983 (inactive)
CCCC(Cn1cncn1)c1ccc(Cl)cc1Cl (stereo unspecified) | 0.931 | 0.973 | 1.02 | 0.977 | 1.02 (inactive) | 1.01 (inactive) | 0.984 (inactive) | 1.02 (inactive) | 1.02 (inactive) | 0.965 (inactive) | 0.997 (inactive) | 0.953 (inactive)
CC(C)(C)NCC(O)c1cc(Cl)c(N)c(Cl)c1 (stereo unspecified) [Clenbuterol hydrochloride] | 1.03 | 1.02 | 1.01 | 1.13 | 0.983 (inactive) | 0.986 (inactive) | 1.02 (inactive) | 0.991 (inactive) | 0.983 (inactive) | 0.987 (inactive) | 1 (inactive) | 1.02 (inactive)
CC(=O)NC1CCSC1=O (stereo unspecified) [Citiolone] | 1.15 | 0.993 | 1.07 | 1 | 0.819 (inactive) | 1.05 (inactive) | 1.17 (inactive) | 1.02 (inactive) | 0.93 (inactive) | 0.99 (inactive) | 1.06 (inactive) | 1.31 (inactive)
